Bioassay records from PubChem.
Rows were chosen to be rich in hits. Some 20% of all compounds tested hit in one or more screens of this group.
Pf growth 96h – Primary qHTS for delayed death inhibitors of the malarial parasite plastid, 96 hour incubation; P. falciparum luciferase reporter growth, 96 h; Potency, µM (series often up to 28.7 µM), inactives show top-dose activity change, negative = inhibition, most hits filed as inhibitors; 320,000 tested, 6.9% active; AID 504834, 2011; further: potency means the concentration at half of the fitted maximal effect; on the % scale 0 is the no-effect control and ±100 the full control effect
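96 h incubation, 37 C, 5% CO2, of luciferase-reporter P. falciparum-infected RBCs (2% hematocrit, 0.05% parasitemia final) with test compounds; endpoint luminescence.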
CHX counter – Cycloheximide Counterscreen for Small Molecule Inhibitors of Shiga Toxin | cell reporter, cycloheximide protein synthesis inhibition counterscreen | max response, % | 300,000 tested, 12% active | AID 2314, 2010; in the data active means max response mostly above about 13%, no sharp cut-off; inactive means mostly below about 14%; further: read at 38.3 µM for the half of the compounds with a filed dose; 0% is about no effect
Shiga inhibitor – A qHTS for Small Molecule Inhibitors of Shiga Toxin | Vero cells, Shiga toxin protein synthesis inhibition reporter | inhibition, % at 38.7 µM | 290,000 tested, 9.2% active; in the data active means inhibition mostly above about 28%, no sharp cut-off; inactive means mostly below about 43%; further: 0% is about no effect
Pf growth 48h – Primary qHTS for delayed death inhibitors of the malarial parasite plastid, 48 hour incubation. 310,000 tested, 5.9% active. Potency, µM (titrated, usually from 28.7 µM), for the others: top-dose activity change, negative = inhibition, usual class: inhibitors. P. falciparum luciferase growth in erythrocytes, 48 h; further: potency means the concentration at half of the fitted maximal effect; on the % scale 0 is the no-effect control and ±100 the full control effect
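Read-out is firefly luciferase luminescence from an integrated reporter in P. falciparum, so falling signal marks reduced parasite growth. Infected erythrocytes were at 2% hematocrit and 0.1% parasitemia (final) in Albumax-supplemented RPMI 1640.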
HCMV antiviral – qHTS Assay for inhibitors of the human cytomegalovirus (HCMV); activity change, negative = inhibition, % at 57.5 µM; HFF cells, HCMV-luciferase reporter, 72 h; hits give low values; 410,000 tested, 4.5% active; AID 1259415, 2018; in the data active means activity change below about -60%; inconclusive means no clear call, values can overlap the other calls; inactive means above about -39%; further: on the % scale 0 is the no-effect control and ±100 the full control effect
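Compounds were evaluated in HFFs infected with an HCMV luciferase reporter virus (MOI 1 PFU/cell). Luciferase in lysates collected 72 h post infection served as the replication measure.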
An asterisk follows results filed as active; ? = inconclusive; · = no result given; + = active, no number. Unless noted, the call rests on the fitted dose curve; in most records, active means well fitted inhibition curve with a large enough effect; inconclusive means small, poorly fitted or top-dose-only effect, or another doubt; inactive means no such curve, though single readings can be large or run the other way.

SMILES | Pf growth 96h | CHX counter | Shiga inhibitor | Pf growth 48h | HCMV antiviral
CC(C)c1ccc(-c2nnn(CC(=O)N3CCCCC3)n2)cc1 | 7% | 9 | · | 4% | 24
COc1ccc(C(=O)Oc2ccc(C(C)=O)cc2)c(OC)c1 | 2% | 30* | 56 | 32% | ?
COc1ccc(C(=O)Nn2c(SCC(=O)N3CCC(C)CC3)nc3ccccc3c2=O)cc1 | 2% | 10 | 25 | 58% | -62*
O=S(=O)(c1ccc(F)cc1)N1CCCc2ccccc21 | 1.7µM* | 31* | · | 29% | ·
Cc1ccc(C(=O)/C=C/Nc2ccccc2C(N)=O)o1 | 65% | 54* | 83* | 108% | 53
CCOC(=O)C1CCCN(C(=O)c2sc3nc(-c4ccc(OC)cc4)cn3c2C)C1 (centres undefined) | -16% | -2 | 13 | 13µM* | 17
Cc1ccc(CCNC(=O)c2nc(CS(=O)(=O)c3ccc(Cl)cc3)no2)cc1 | 2% | 8 | -9 | -9% | -28
O=c1c(Cc2ccc(Cl)cc2)c(O)ccn1Cc1cccc(Cl)c1 | -22% | -2 | -41 | ? | 9
N#CC1(NC(=O)Cn2ncc(Cl)c(Cl)c2=O)CCCCC1 | 4% | · | · | 3% | -14
Cc1nc(NC2=NCN(Cc3cccnc3)CN2)nc2ccccc12 | ? | -7 | -11 | 0% | 42
CN(C(=O)c1ccco1)c1nc2c(s1)CCCC2 | 265% | 31* | 42* | · | 72
Cc1noc(C(=O)Nc2ccc3c(c2)OCO3)c1Cl | -7% | 37* | 79* | 98% | 95
COC(=O)c1ccc(C(=O)OC)c(NC(=O)CN2CCN(c3ccccc3)CC2)c1 | 0% | -5 | -27 | -19% | -15
CCOC(=O)[C@H]1[C@H]2COc3ccc(Cl)cc3[C@@H]2N2C(=O)CN(Cc3ccc(Cl)cc3)C(=O)[C@@]12C | ? | · | · | 15µM* | -99*
COc1cc(OC)cc(C(=O)Nc2nc3ccc(S(C)(=O)=O)cc3s2)c1 | 118% | 17 | 52* | 105% | 37
Cc1ccccc1C(=O)NC1CCN(CC(=O)Nc2c(C)cccc2C)CC1 | -24% | 0 | 20 | -21% | 13
COCc1nnc(NC(=O)c2ccc(S(=O)(=O)N(C)c3ccccc3)cc2)o1 | -33% | -2 | 9 | ? | 24
COc1ccc(Cc2nc(-c3ccncc3)no2)cc1 | ? | 37* | 85* | ? | 2
CC(=O)c1ccc(NC(=O)c2cc(CC(C)C)on2)cc1 | 27% | 18* | + | 85% | -21
CCOc1ccc(C(CC(=O)O)NC(=O)c2cccs2)cc1 (centres undefined) | ? | -4 | 7 | -23% | -23
CC(=O)CSc1nc2ccc(Nc3nc(N4CCOCC4)nc(N4CCOCC4)n3)cc2s1 | 6.6µM* | -2 | -15 | ? | -13
COc1ccccc1NC(=O)CSc1ccc(-c2ccc(-n3ccnc3)cc2)nn1 | ? | · | · | 12µM* | -22
CNc1[nH]c(=O)[nH]c(=O)c1N=Nc1cc(Cl)ccc1Cl | · | · | · | · | 3
CC(=O)n1nc(-c2ccccc2)nc1NCc1ccc(F)cc1 | · | 20* | 46 | 2% | 31
COCCOC(=O)c1[nH]c2c(c1C)C(=O)CC(c1ccc(OC)c(OC)c1)C2 (centres undefined) | 29% | -5 | 14 | -22% | ?
SMILES | Pf growth 96h | CHX counter | Shiga inhibitor | Pf growth 48h | HCMV antiviral
Clc1ccccc1/C=N/N1CCN(Cc2ccccc2)CC1 | ? | 4 | · | 27% | 5
CCOC(=O)c1ccc(NC(=O)CN(c2ccc(C)cc2)S(=O)(=O)c2c(C)noc2C)cc1 | · | · | · | · | 0
C/C(=N\NC(=O)c1c(Cl)cnn1C)c1ccc(NC(=O)c2ccncc2)cc1 | -27% | 16* | 16 | -13% | 52
Cc1cccc(NC(=O)CSc2nsc(SCC(=O)Nc3cccc(C)c3)c2C#N)c1 | 27% | 12* | 12 | 104% | 75
CN1CCN(c2ccccc2NC(=O)c2cccc(OCc3ccccc3)c2)CC1 | · | -2 | -15 | 5.2µM* | -12
O=C(COC(=O)c1cccs1)NCc1ccc2c(c1)OCO2 | -12% | 40* | 69* | 5% | 1
Cc1ccc(C)c(NC(=S)NCCSc2ccc(Cl)cc2)c1 | 29% | -3 | -3 | ? | -29
O=S(=O)(c1ccc(Br)cc1)N1CCN(c2ccccc2)CC1 | -17% | -1 | 17 | 10µM* | 23
Cc1cc(C)cc(NC(=O)Cn2cc(C(=O)c3ccccc3)c(=O)c3ccc(C)nc32)c1 | · | · | · | · | -2
CC(C)CN(c1ccccc1)S(=O)(=O)c1nnc(NC(=O)C(C)C)s1 | -24% | -2 | -3 | -6% | 19
O=C(CSc1nc(N2CCOCC2)nc(N2CCOCC2)n1)Nc1cccc(C(F)(F)F)c1 | 2.1µM* | -4 | -3 | 11% | -24
CC/C(C)=N/NC(=S)NCc1ccco1 | -5% | -2 | -4 | -18% | -27
CC(C)OCCCn1c(SCc2cccc(Br)c2)nc2c(sc3ccccc32)c1=O | · | · | · | · | -4
O=C(Nc1ccccc1Cl)c1cccc(COc2cc(Cl)ccc2Cl)c1 | 86% | 42* | 51* | · | 62
O=C(N1CCN(c2ccccc2)CC1)C12CC3CC(CC(C3)C1)C2 | ? | -2 | 7 | ? | ?
Cc1cc(C)c(S(=O)(=O)ON2C(=O)c3ccccc3C2=O)cc1C | 44% | -5 | -14 | 34% | -81*
CC(C)C[C@@H](COCc1ccc(Cl)cc1)N1CCN(C(=O)c2ccc(C(F)(F)F)cc2)CCC1=O | · | · | · | · | -2
COc1cccc(-n2c(=O)c3c(C)c(C(=O)N(C)C)sc3n(CC(=O)Nc3ccc(C)cc3Cl)c2=O)c1 | · | · | · | · | 13
CCOc1ccc(-c2cccc(NC(=O)COc3ccccc3)c2)nn1 | ? | 27* | 19 | -6% | ·
Cc1nc2ccc(NC(=O)COc3ccccc3C)cc2s1 | -47% | 34* | 64* | 26% | -20
COc1ccc2c(c1)CCC[C@]1(C)O[C@@H]1C(=O)c1ccccc1O2 | · | · | · | · | -19
COc1ccc(-n2c(SCC#N)nc3ccccc3c2=O)cc1 | ? | -2 | -17 | -1% | ?
CN(CC(=O)NCc1ccco1)C(=O)C1CC(=O)N(c2ccc3c(c2)OCCO3)C1 (centres undefined) | 1% | · | · | 5% | 0
CCN(CC)CCCn1c(C)cc2c(c1=O)C(c1ccccc1)C(C#N)=C(N)O2 (centres undefined) | ? | 6 | 21 | ? | -36
CN(C(=O)COC(=O)COc1ccccc1F)C1CCS(=O)(=O)C1 (centres undefined) | -4% | -2 | -5 | · | 43
Cc1c(C(=O)N(C)C)sc2c1c(=O)n(-c1ccc(F)cc1)c(=O)n2Cc1cc(=O)n2ccccc2n1 | · | · | · | · | 11
Cc1ccc(NS(=O)(=O)c2cccc(C(=O)NC3CCN(Cc4ccccc4)CC3)c2)c(C)c1 | · | · | · | · | -40
CCN1CCc2c(sc(NC(=S)NC(=O)c3ccc(Cl)cc3)c2C(N)=O)C1 | ? | -2 | 5 | ? | 35
Cc1cc(NC(=O)C(C)Oc2ccc(Cl)cc2Cl)n(-c2ccccc2)n1 (centres undefined) | 5.9µM* | 1 | -13 | · | -12
